# pPAFAH inh = pPAFAH (human) enzyme inhibition; Q13093; recombinant pPAFAH, FP-rhodamine probe fluorescence polarization; inhibition, % at 3.39 µM; 330,000 compounds, 1.5% hits; AID 463082;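 active means inhibition above the mean inhibition across the screen plus 3 SD, cut at about 25% in these data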;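 further: inhibitors block binding of the rhodamine activity-based probe so polarization drops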
# Target sequence (Q13093 whole entry, looked up): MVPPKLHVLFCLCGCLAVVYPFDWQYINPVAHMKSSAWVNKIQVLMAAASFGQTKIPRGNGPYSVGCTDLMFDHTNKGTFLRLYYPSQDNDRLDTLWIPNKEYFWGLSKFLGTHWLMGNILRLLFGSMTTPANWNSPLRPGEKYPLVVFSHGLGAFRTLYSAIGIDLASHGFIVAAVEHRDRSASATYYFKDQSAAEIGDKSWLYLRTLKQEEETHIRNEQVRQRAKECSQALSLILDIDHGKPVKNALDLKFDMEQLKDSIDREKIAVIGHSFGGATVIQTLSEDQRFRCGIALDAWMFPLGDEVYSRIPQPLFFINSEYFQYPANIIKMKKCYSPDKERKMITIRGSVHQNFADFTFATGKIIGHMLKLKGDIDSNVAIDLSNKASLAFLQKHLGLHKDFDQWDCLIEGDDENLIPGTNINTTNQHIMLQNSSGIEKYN
# PAFAH2 FP inh = PAFAH2 (human) inhibition; Q99487; recombinant PAFAH2, FP-rhodamine activity probe, fluorescence polarization; inhibition, % at 3.39 µM; 340,000 compounds, 0.99% hits;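 active means inhibition above the mean over all tested compounds plus 3 SD, cut at about 30% in these data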;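 further: inhibitors block probe labeling of enzyme so polarization drops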
# Pemphigus Ab inh = inhibitors of pemphigus antibody binding to human desmoglein-3; P32926; DSG3-coupled beads, scFv-anti-DSG3-GFP binding, flow cytometry; active compounds read low; binding (percent of control), % at 10 µM; 310,000 compounds, 0.48% hits; AID 588358;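 active means binding more than 3 SD below its plate's average and above zero; inconclusive means below that plate limit but binding exactly zero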;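 further: hits lower antibody fragment binding to DSG3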
# PAFAH1B3 FP inh = inhibitors of human PAFAH1B3 | 340,000 compounds, 0.28% hits | inhibition, % at 3.39 µM | Q15102 | recombinant PAFAH1B3, FP-rhodamine probe, fluorescence polarization;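 active means inhibition above the screen-wide average of all tested compounds plus 3 SD, cut at about 25% in these data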
# PAFAH1B2 FP inh = PAFAH1B2 (human) inhibition | P68402 | recombinant PAFAH1B2, FP-rhodamine activity probe, fluorescence polarization | inhibition, % at 3.39 µM | 340,000 compounds, 1.2% hits | AID 492953;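 active means inhibition above the mean of all tested compounds plus 3 SD, cut at about 24% in these data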
# Target sequence (P68402 whole entry, looked up): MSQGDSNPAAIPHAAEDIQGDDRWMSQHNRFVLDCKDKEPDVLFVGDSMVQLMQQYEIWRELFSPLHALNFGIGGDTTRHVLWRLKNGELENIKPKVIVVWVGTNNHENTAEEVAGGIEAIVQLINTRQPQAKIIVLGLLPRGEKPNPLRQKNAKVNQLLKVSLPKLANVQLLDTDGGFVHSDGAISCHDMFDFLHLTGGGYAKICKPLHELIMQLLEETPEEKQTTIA
# PfM18AAP inh-1 = blocks P. falciparum M18 aspartyl aminopeptidase | inhibition, % at 7.35 µM | AID 1822 | 290,000 compounds, 1.2% hits | recombinant PfM18AAP, H-Glu-NHMec fluorogenic cleavage;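 active means inhibition above the campaign mean inhibition over all tested compounds plus 3 SD, cut at about 28% in these data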
# PfM18AAP inh-2 = PfM18AAP inhibition, confirmation | shares compounds with PfM18AAP inh-1 | recombinant PfM18AAP, H-Glu-NHMec fluorogenic cleavage | inhibition, % at 7.35 µM | 2,400 compounds, 28% hits | AID 2170;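 active means mean inhibition over replicate wells above the hit cutoff set for the earlier primary screen, cut at about 29% in these data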
# CTSL1 counter = Cathepsin L (human) inhibition, confirmation | shares compounds with PfM18AAP inh-1 | purified cathepsin L1, Z-Leu-Arg-MCA fluorescence | inhibition, % at 5.96 µM | 2,400 tested, under 10 active;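 active means average inhibition across replicates above the hit cutoff set in the earlier primary screen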
# Hits are given with their value; – = inactive; ? = inconclusive; · = no result given; ! = a repeat was not active. Most compounds without a hit are left out; they make up all but 3.8% or so of the library.
SMILES,pPAFAH inh,PAFAH2 FP inh,Pemphigus Ab inh,PAFAH1B3 FP inh,PAFAH1B2 FP inh,PfM18AAP inh-1,PfM18AAP inh-2,CTSL1 counter
Cc1cc(C(=O)NCc2csc(-c3ccccc3)n2)no1,–,–,·,–,–,–,·,·
Cc1nnc(N/N=C\c2ccc(-c3ccccc3[N+](=O)[O-])o2)n1N,–,–,–,–,–,43.2,–,–
Cc1cccnc1Nc1nc(-c2ccc(O)c(O)c2)cs1,–,–,–,–,–,79,55,–
Cc1cc(C)c(S(=O)(=O)NCCc2cc3ccc(C)c(C)c3[nH]c2=O)c(C)c1,–,–,–,–,–,–,·,·
Cc1cc(N/N=C/c2ccc(O)c(C)c2O)nc(-c2ccccc2O)n1,–,–,–,–,–,44,38,–
COc1ccccc1NS(=O)(=O)c1ccc(-c2cnc(C3CC3)o2)cc1,–,–,–,–,–,–,·,·
Oc1ccc(Br)cc1CNc1cccc2cccnc12,–,–,–,–,–,46,–,103
CCN1/C(=C2\C(=O)N(C)C(=S)N2C)C=Cc2cc(OC)ccc21,–,–,–,–,–,34,–,–
CC(=O)NNC(=S)NC(=O)c1cccc([N+](=O)[O-])c1,–,–,–,–,–,47,–,–
S=C(NNC(=S)Nc1ccccc1)Nc1ccccc1,–,–,–,–,–,50,–,–
CCOC(=O)c1c(N)sc2c1C1CCN2CC1,–,–,–,–,–,50.3,–,–
Cc1ccc(C)c(S(=O)(=O)Nc2ccc(O)c(Sc3ncn[nH]3)c2)c1,–,–,–,–,–,39,–,–
COc1ccc([C@@H]2CC=C(C(=O)O)[C@H](c3ccccc3)N2S(=O)(=O)c2ccc(C)cc2)cc1OC,–,–,–,–,–,·,·,·
CSc1cccc(NC(=S)N2CCC(N(C)C(C)C)CC2)c1,–,–,–,–,–,–,·,·
CCOC(=O)C1CCN(Cc2ccc(OC)c(OCc3ccccc3)c2)CC1,–,–,–,–,–,–,·,·
CCOC(=O)c1cc(-c2ccccc2)sc1NC(=O)c1ccc(OC)cc1,–,·,·,·,·,–,·,·
COc1ccc(CC(=O)N/N=C(\C)c2cccs2)cc1,–,–,–,–,–,–,·,·
N=C1SCC(=O)N1/N=C/c1ccccc1,–,–,–,–,–,–,·,·
COc1ccc(-c2nc(N3CCN(C)CC3)sc2-c2ccc(OC)cc2)cc1,–,–,·,–,–,–,·,·
Cc1ccc([C@H]2C[C@H](O)[C@@H](n3cc(COC(=O)c4ccccc4)nn3)CN2C(=O)c2cccs2)cc1,·,·,–,·,·,·,·,·
CCc1ccccc1NC(=S)Nn1cnnc1,·,–,·,–,–,76,70,–
O=C(NC1CCCCC1)C(c1ccncc1)N(Cc1ccc2c(c1)OCO2)C(=O)C(F)(F)F (configuration not stated),–,–,–,–,–,41,–,–
Cc1nn(C(=O)c2ccco2)c(C)c1Br,–,–,–,–,–,–,·,·
CCCCn1c(-c2sccc2C)n[nH]c1=S,–,–,–,–,–,32,–,–
O=C(Cc1ccc(F)cc1)Nc1ccccc1N1CCCC1,–,–,–,–,–,32.5,–,–
SMILES,pPAFAH inh,PAFAH2 FP inh,Pemphigus Ab inh,PAFAH1B3 FP inh,PAFAH1B2 FP inh,PfM18AAP inh-1,PfM18AAP inh-2,CTSL1 counter
Cc1cc2nnc(SCC(=O)NCC3CCCO3)n2c2ccccc12 (configuration not stated),–,–,–,–,–,–,·,·
COc1ccc(C(=O)n2cnnc2N)cc1,–,–,–,–,–,48,61,–
O=C(NNS(=O)(=O)c1ccc([N+](=O)[O-])cc1)c1ccc([N+](=O)[O-])cc1,–,–,–,–,–,35,–,–
O=C(CNC(=O)c1ccccn1)N=Nc1c(O)[nH]c2ccccc12,–,–,·,–,–,51,–,–
O=C(Nc1ccccc1)Nn1cnnc1,·,–,–,–,–,56.4,40.0,–
Oc1ccc(-c2cn3ccccc3n2)cc1,–,–,–,–,–,–,·,·
CNc1nc(NN)nc(Nc2ccccc2)n1,–,–,–,–,–,32.9,–,–
Cc1ccc(NC(=O)c2ccc(Cl)c(S(=O)(=O)Nc3c(C)n(C)n(-c4ccccc4)c3=O)c2)cc1Cl,·,–,–,–,–,·,·,·
N#Cc1ccc(CN2CCN(C(=O)C3CC(=O)N(c4ccc5c(c4)OCCO5)C3)CC2)cc1 (configuration not stated),·,·,–,·,·,·,·,·
O=c1[nH]c2ccc(S(=O)(=O)Nc3ccccc3O)cc2[nH]1,–,–,–,–,–,50,47,–
O=C(NCc1n[nH]c(=S)n1-c1cccc(C(F)(F)F)c1)c1ccco1,–,–,–,–,–,34,–,–
O=C1Cc2cccc(=O)c(O)c2C(=O)O1,·,·,–,·,·,·,·,·
CCn1c(SCC(=O)Nc2c(C#N)cnn2-c2ccccc2)nnc1-c1cccs1,–,·,–,·,·,–,·,·
O=C(COC(=O)c1ccc(-c2ccccc2)cc1)Nc1ccccc1-c1ccccc1,–,–,–,–,–,–,·,·
NC(=O)C1(N2CCCCC2)CCN(C(=S)Nc2ccc(S(N)(=O)=O)cc2)CC1,–,–,–,–,–,33,–,–
Cc1ccc(C)c(NC(=O)c2ccccc2NC(=O)C2CCCO2)c1 (configuration not stated),–,–,–,–,–,–,·,·
O=C(Nn1cnnc1)c1cc(Br)ccc1Cl,–,–,–,–,–,60.0,55.2,–
CCS(=O)(=O)C1=NN2C(=N)/C(=C\c3ccc(OS(=O)(=O)c4ccccc4)cc3)C(=O)N=C2S1,–,–,–,–,–,–,·,·
Cc1cc(S(=O)(=O)Nc2nc(CN3CCOCC3)nc3sc4c(c23)CCCC4)ccc1F,–,–,–,–,–,–,·,·
O=C(NCCc1c[nH]c2ccccc12)C(=O)Nc1cc2c3c(c1)CC(=O)N3CCC2,–,–,–,–,–,·,·,·
Cc1ccc(S(=O)(=O)N2CCN(CC(=O)N/N=C\c3ccc(O)c(O)c3)CC2)cc1,–,–,–,–,–,48,40,–
O=C(O)c1cccc(-c2ccc(/C=N/n3cnnc3)o2)c1,–,–,–,–,–,31.8,–,–
Cc1cccc2cc3c(N)c(C#N)sc3nc12,–,–,–,–,–,–,·,·
S=C1NCN(Cc2ccco2)CN1,–,–,–,–,–,–,·,·
Nc1cc(-c2ccccc2)ccc1O,–,–,·,–,–,35.1!,–,–
Cc1cc(C)nc(NNC2=CC(=[N+]3CCCCC3)CC(C)(C)C2)n1,–,–,–,–,–,56.0,39.8,–

# Assay outcomes from PubChem.
